# Assay results reported in the supplement of paper PMC8728848.
# The entries come from a sample that favours the strongest signals as a whole.
# Columns and labels:
# Assay in all cases: glycan array binding signal (z-score within array); higher = stronger binding
# Details in all cases: glycan notation: IUPAC condensed, linker removed
# [1] = biological target: Fuc(a1-2)[Gal(a1-3)]Gal(b1-4)Glc
# How it was run: (§1)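 Glycan array data were curated from 3228 arrays in the Consortium for Functional Glycomics database and kept only where the protein sequence was available. Glycan names were converted to IUPAC-condensed notation, and columns mapping to the same glycan were averaged. The binding signal is a within-array Z-score, averaged across arrays of the same protein sequence at different concentrations or buffers and across linkers. Negative Z-scores can be read as non-binding.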
# [2] = biological target: Fuc(a1-2)[Gal(a1-3)]Gal(b1-4)GlcNAc
# How it was run: as §1
# [3] = biological target: Fuc(a1-2)[Gal(a1-3)]Gal(b1-4)GlcNAc(b1-2)Man(a1-3)[Fuc(a1-2)[Gal(a1-3)]Gal(b1-4)GlcNAc(b1-2)Man(a1-6)]Man(b1-4)GlcNAc(b1-4)GlcNAc
# How it was run: as §1
# [4] = biological target: Fuc(a1-2)[GalNAc(a1-3)]Gal(b1-3)GlcNAc(b1-2)Man(a1-3)[Fuc(a1-2)[GalNAc(a1-3)]Gal(b1-3)GlcNAc(b1-2)Man(a1-6)]Man(b1-4)GlcNAc(b1-4)GlcNAc
# How it was run: as §1
# [5] = biological target: Fuc(a1-2)[GalNAc(b1-3)]Gal
# How it was run: as §1
# [6] = biological target: Fuc(a1-3)[Gal(b1-4)]GlcNAc
# How it was run: as §1
# [7] = biological target: Fuc(a1-3)[Gal3S(b1-4)]GlcNAc6S
# How it was run: as §1
# [8] = biological target: Gal(a1-3)Gal(b1-3)GlcNAc
# How it was run: as §1
# [9] = biological target: Gal(a1-4)Gal(b1-4)Glc
# How it was run: as §1
# [10] = biological target: Gal(a1-6)Glc
# How it was run: as §1
# [11] = biological target: Gal(b1-3)Gal(b1-4)GlcNAc(b1-2)Man(a1-3)[Gal(b1-3)Gal(b1-4)GlcNAc(b1-2)Man(a1-6)]Man(b1-4)GlcNAc(b1-4)GlcNAc
# How it was run: as §1
# [12] = biological target: Gal(b1-3)GalNAc(b1-4)Gal(b1-4)Glc
# How it was run: as §1
# [13] = biological target: Gal(b1-3)GalNAc(b1-4)[Neu5Ac(a2-3)]Gal(b1-4)Glc
# How it was run: as §1
# [14] = biological target: Gal(b1-3)GlcNAc(b1-2)Man(a1-3)[Gal(b1-3)GlcNAc(b1-2)Man(a1-6)]Man(b1-4)GlcNAc(b1-4)GlcNAc
# How it was run: as §1
# [15] = biological target: Gal(b1-3)GlcNAc(b1-3)Gal(b1-3)GlcNAc
# How it was run: as §1
# [16] = biological target: Gal(b1-3)GlcNAc(b1-3)Gal(b1-4)[Fuc(a1-3)]GlcNAc(b1-6)[Gal(b1-3)GlcNAc(b1-3)]Gal(b1-4)Glc
# How it was run: as §1
# [17] = biological target: Gal(b1-4)Glc
# How it was run: as §1
# [18] = biological target: Gal(b1-4)GlcNAc(b1-2)[Gal(b1-4)GlcNAc(b1-4)]Man(a1-3)[Gal(b1-4)GlcNAc(b1-2)Man(a1-6)]Man(b1-4)GlcNAc(b1-4)GlcNAc
# How it was run: as §1
# [19] = biological target: Gal(b1-4)GlcNAc(b1-3)[Gal(b1-4)GlcNAc(b1-6)]GalNAc
# How it was run: as §1
# [20] = biological target: Gal(b1-4)GlcNAc(b1-6)[Gal(b1-3)]GalNAc
# How it was run: as §1
# [21] = biological target: Gal3S(b1-4)[Fuc(a1-3)]Glc
# How it was run: as §1
# [22] = biological target: GalNAc(a1-3)GalNAc(a1-3)Gal(a1-4)Gal(b1-4)GlcNAc
# How it was run: as §1
# [23] = biological target: GalNAc(b1-3)Gal(a1-6)Gal(b1-4)Glc
# How it was run: as §1
# [24] = biological target: Glc(b1-6)Glc
# How it was run: as §1
# [25] = biological target: GlcNAc(a1-4)Gal(b1-4)GalNAc
# How it was run: as §1
# [26] = biological target: GlcNAc(a1-4)Gal(b1-4)GlcNAc(b1-3)Gal(b1-4)[Fuc(a1-3)]GlcNAc(b1-3)Gal(b1-4)[Fuc(a1-3)]GlcNAc
# How it was run: as §1
# [27] = biological target: Man(a1-6)Man
# How it was run: as §1
# [28] = biological target: Man(b1-4)GlcNAc
# How it was run: as §1
# [29] = biological target: Neu5Ac(a2-3)Gal(b1-3)GlcNAc(b1-3)GalNAc
# How it was run: as §1
# [30] = biological target: Neu5Ac(a2-3)Gal(b1-4)[Fuc(a1-3)]GlcNAc(b1-3)Gal(b1-4)[Fuc(a1-3)]GlcNAc(b1-3)Gal(b1-4)[Fuc(a1-3)]GlcNAc
# How it was run: as §1
binder,measurement,setting,value
"SspB (Streptococcus gordonii), P16952 (protein) MKNKKEVYGFRKSKVAKTLCGAVLGTALIAFADKAVFADEVTETTSTSTVEVATTGNPATNLPEAQGEMSQVAKESQAKAGSKESALPVEVSSADLDKAVADAKSAGVKVVQDETKDKGTATTATDNAQKQDEIKSDYAKQAEEIKTTTEAYKKEVAAHQAETDKINAENKAADDKYQKDLKSHQEEVEKINTANATAKAEYEAKLAQYQKDLATVKKANEDSQQDYQNKLSAYQTELARVQKANAEAKEAYEKAVKENTAKNEALKVENEAIKQRNETAKATYEAAMKQYEADLAAIKKANEDNDADYQAKLAAYQTELARVQKANAEAKEAYDKAVKENTAKNTAIQAENEAIKQRNETAKATYDAAVKKYEADLAAVKQANATNEADYQAKLAAYQTELARVQKANADAKATYEKAVEDNKAKNAAIKAENEEIKQRNAVAKTDYEAKLAKYEADLAKYKKEFAAYTAALAEAESKKKQDGYLSEPRSQSLNFKSEPNAIRTIDSSVHQYGQQELDALVKSWGISPTNPDRKKSRAYSYFNAINSNNTYAKLVLEKDKPVDVTYTGLKNSSFNGKKISKVVYTYTLKETGFNDGTKMTMFASSDPTVTAWYNDYFTSTNINVKVKFYDEEGQLMNLTGGLVNFSSLNRGNGSGAIDKDAIESVRNFNGRYIPISGSSIKIHENNSAYADSSNAEKSLGARWNTSEWDTTSSPNNWYGAIVGEITQSEISFNMASSKSGNIWFAFNSNINAIGVPTKPVAPTAPTQPMYETEKPLEPAPVAPSYENEPTPPVKTPDQPEPSKPEEPTYETEKPLEPAPVAPSYENEPTPPVKTPDQPEPSKPEEPNYETEKPLEPAPVAPSYENEPTPPVKIPDQPEPSKPEEPTYDPLPTPPLAPTPKQLPTPPVVPTVHFHYSSLLAQPQINKEIKNEDGVDIDRTLVAKQSIVKFELKTEALTAGRPKTTSFVLVDPLPTGYKFDLDATKAASTGFDTTYDEASHTVTFKATDETLATYNADLTKPVETLHPTVVGRVLNDGATYTNNFTLTVNDAYGIKSNVVRVTTPGKPNDPDNPNNNYIKPTKVNKNKEGLNIDGKEVLAGSTNYYELTWDLDQYKGDKSSKEAIQNGFYYVDDYPEEALDVRPDLVKVADEKGNQVSGVSVQQYDSLEAAPKKVQDLLKKANITVKGAFQLFSADNPEEFYKQYVATGTSLVITDPMTVKSEFGKTGGKYENKAYQIDFGNGYATEVVVNNVPKITPKKDVTVSLDPTSENLDGQTVQLYQTFNYRLIGGLIPQNHSEELEDYSFVDDYDQAGDQYTGNYKTFSSLNLTMKDGSVIKAGTDLTSQTTAETDATNGIVTVRFKEDFLQKISLDSPFQAETYLQMRRIAIGTFENTYVNTVNKVAYASNTVRTTTPIPRTPDKPTPIPTPKPKDPDKPETPKEPKVPSPKVEDPSAPIPVSVGKELTTLPKTGTNDATYMPYLGLAALVGFLGLGLAKRKED",glycan array binding signal (z-score),[1],0.486
same,glycan array binding signal (z-score),[2],0.017
same,glycan array binding signal (z-score),[3],2.31
same,glycan array binding signal (z-score),[4],-0.556
same,glycan array binding signal (z-score),[5],0.761
same,glycan array binding signal (z-score),[6],-0.041
same,glycan array binding signal (z-score),[7],0.242
same,glycan array binding signal (z-score),[8],-0.597
same,glycan array binding signal (z-score),[9],-1.22
same,glycan array binding signal (z-score),[10],0.072
same,glycan array binding signal (z-score),[11],-0.672
same,glycan array binding signal (z-score),[12],1.1
same,glycan array binding signal (z-score),[13],-1.62
same,glycan array binding signal (z-score),[14],0.616
same,glycan array binding signal (z-score),[15],-0.283
same,glycan array binding signal (z-score),[16],1.07
same,glycan array binding signal (z-score),[17],-0.34
same,glycan array binding signal (z-score),[18],1.08
same,glycan array binding signal (z-score),[19],5.73
same,glycan array binding signal (z-score),[20],-1.35
same,glycan array binding signal (z-score),[21],0.344
same,glycan array binding signal (z-score),[22],0.985
same,glycan array binding signal (z-score),[23],-0.859
same,glycan array binding signal (z-score),[24],-1.1
same,glycan array binding signal (z-score),[25],-0.557
same,glycan array binding signal (z-score),[26],3.03
same,glycan array binding signal (z-score),[27],2.65
same,glycan array binding signal (z-score),[28],-0.696
same,glycan array binding signal (z-score),[29],0.045
same,glycan array binding signal (z-score),[30],0.022
